Test results: PubChem BioAssay AID504329 (Southern Research Specialized Biocontainment Screening …, 2011)
Values joined by “and” are separate entries in the source; they are usually repeats but may differ in a detail not shown here. Equal values may be shown once. The campaign covered roughly 340,000 compounds. About 1,000 (0.29%) were called active. Cut-off read from the data, not from the text of the source: inconclusive = inhibition above about 27% without an active follow-up result; inactive = below that. These entries were drawn from the full list. Entries with a potency or affinity are not part of this list.

Experiment: H1N1 influenza NS1A inhibitors, functional cell based assay (AID 504329)
Details: percent inhibition, at 12.5 µM, hits give high values
With `Cc1noc(C)c1CSc1nnc2scc(-c3ccccc3)n12` the inhibition was 0.06% (inactive). For `Cc1ccc(S(=O)(=O)NCCNC(=O)C2CCCNC2=O)cc1` (stereo not drawn), the inhibition was -2.4% (inactive). For `NNC(=O)COc1cccc(C(F)(F)F)c1`, the inhibition was -3.83% (inactive). For `CC(C)CC(=O)C(=O)O`, the inhibition was 1.46% (inactive) and 3.24% (inactive). In the case of `O=C(COC(=O)c1cccc(-n2cnnn2)c1)c1ccc(F)cc1`, the inhibition is reported as -2.74% (inactive). With `Cc1ccccc1-c1cccc([C@@H]2C[C@H]3[C@H](CON3C)CN2S(=O)(=O)c2ccccc2C)c1` the inhibition was -6.53% (inactive). In the case of `Cc1ccc(S(=O)(=O)N2CCOCC2)cc1NC(=O)CNCc1ccccc1Cl`, the inhibition is reported as -1.72% (inactive). In the case of `COc1ccccc1CNCC(=O)Nc1cc(S(=O)(=O)N2CCCCCC2)ccc1Cl`, the inhibition is reported as 2.82% (inactive). With `O=C(CNCc1ccncc1)Nc1cc(S(=O)(=O)N2CCCCC2)ccc1Cl` the inhibition was -4.7% (inactive). In the case of `Cc1ccc(S(=O)(=O)N2CCOCC2)cc1NC(=O)CSc1ccccn1`, the inhibition is reported as -3.06% (inactive). In the case of `CS(=O)(=O)c1ccc(-c2cccc(NC(=O)COc3ccc(Cl)cc3)c2)nn1`, the inhibition is reported as 7.16% (inactive). With `Fc1ccc(Oc2nccc(-c3ccc(Cl)cc3)n2)cc1` the inhibition was -2.98% (inactive). With `CCN(C[C@H]1N[C@@](CC)(C(=O)OC)[C@H]2C(=O)N(Cc3ccccc3)C(=O)[C@@H]12)C(=O)C1CCCCC1` the inhibition was -2.32% (inactive). For `O=C(NNC(=O)c1ccccc1Br)c1ccc2nc[nH]c2c1`, the inhibition was 22.1% (inactive). In the case of `CCOC(=O)C1(CC)NC(c2ccc(N(C)C)cc2)C2C(=O)N(C)C(=O)C21` (stereo not drawn), the inhibition is reported as 9.29% (inactive). For `CCOc1ccc2c(c1)-c1c(ssc1=S)C(C)(C)N2C(=O)c1ccco1`, the inhibition was 1.84% (inactive). For `COc1ccc2c(c1)-c1c(ssc1=S)C(C)(C)N2S(=O)(=O)c1ccc(C)cc1`, the inhibition was 17.8% (inactive). With `CCN(CC(=O)Nc1c(F)cccc1F)C(=O)CSc1ccccc1` the inhibition was -8.64% (inactive). With `Oc1ccccc1/C=N/Nc1cccc2cccnc12` the inhibition was -0.48% (inactive). With `Clc1ccccc1/C=N/Nc1cc(N2CCOCC2)ncn1` the inhibition was 17.6% (inactive). With `COc1cccc(/C=N/Nc2c(Cl)cncc2Cl)c1O` the inhibition was 1.36% (inactive). With `COc1ccc(/C=N/Nc2cc(OC)ncn2)cc1` the inhibition was 3.33% (inactive). For `COc1cc(N/N=C/c2ccc(N(C)C)cc2)ncn1`, the inhibition was -5.63% (inactive). In the case of `COc1ccc(/C=N/Nc2cc(N3CCOCC3)ncn2)c(OC)c1`, the inhibition is reported as -0.39% (inactive). For `COc1cccc(/C=N/Nc2cc(Cl)nc(C)n2)c1O`, the inhibition was -12.7% (inactive). In the case of `Oc1ccccc1/C=N/Nc1ccnc(SCc2ccccc2)n1`, the inhibition is reported as -3.79% (inactive). In the case of `CCN(C(=O)COC(=O)Cc1c[nH]c2ccccc12)C1CCS(=O)(=O)C1` (stereo not drawn), the inhibition is reported as 2.01% (inactive). With `Cc1ccc(NC(=O)CSc2nc3ccccc3c(=O)[nH]2)cc1[N+](=O)[O-]` the inhibition was 5.04% (inactive). In the case of `COc1ccccc1NC(=O)NNC(=O)CCc1ccccc1`, the inhibition is reported as -10.3% (inactive). For `COc1ccc(NC(=S)N(CCCN2CCOCC2)Cc2cn(C)c3ccccc23)cc1OC`, the inhibition was 2.8% (inactive). In the case of `COc1ccc(OCc2nnc(SCc3ccc(C(=O)O)cc3)o2)cc1`, the inhibition is reported as 5.27% (inactive). In the case of `O=C(NC1CCCC1)C(c1ccc(F)cc1)N(C(=O)c1csnn1)c1ccccc1F` (stereo not drawn), the inhibition is reported as -6.01% (inactive). For `Cn1cc(CN2CCC(n3nccc3NC(=O)CCCc3ccccc3)CC2)cn1`, the inhibition was -14% (inactive). With `COc1ccc(-c2cc(C(=O)NCCN3CCOCC3)c3ccccc3n2)cc1OC` the inhibition was 23% (inactive). For `O=C(CSc1nnc(Nc2ccccc2)s1)Nc1cccc(S(=O)(=O)N2CCCCC2)c1`, the inhibition was -4.99% (inactive). In the case of `CS(=O)(=O)Nc1ccccc1C(=O)OCC(=O)N1CCC(c2ccccc2)=N1`, the inhibition is reported as -6.95% (inactive). With `Cc1ccc(S(=O)(=O)CCC(=O)Nc2nc(-c3ccccn3)cs2)cc1` the inhibition was 7.88% (inactive). For `O=C(CCS(=O)(=O)c1ccccc1)Nc1nc(-c2cccs2)cs1`, the inhibition was -56.6% (inactive). In the case of `O=C(CCS(=O)(=O)c1ccc(F)cc1)Nc1nc(-c2ccncc2)cs1`, the inhibition is reported as -5.43% (inactive). For `O=C(CCS(=O)(=O)c1ccccc1)Nc1nc(-c2ccc(F)cc2)cs1`, the inhibition was -4.12% (inactive). With `CC(C)Oc1ccc(S(=O)(=O)N2CCCCC2)cc1NC(=O)CN1C(=O)NC(C)(C2CC2)C1=O` (stereo not drawn) the inhibition was -3.52% (inactive). For `O=C(C1CCN(S(=O)(=O)c2ccccc2)CC1)N1CCCCCC1`, the inhibition was 12.9% (inactive). For `CC(C)(C)C(=O)CSc1nc2ncc(Br)cc2[nH]1`, the inhibition was 0.51% (inactive). For `COC(=O)c1ccc(NC(=O)c2cn(-c3cccc(C)n3)cn2)cc1`, the inhibition was -7.7% (inactive). For `Cc1ccc(NC(=O)c2cn(-c3cccc(C)n3)cn2)cc1`, the inhibition was -6.72% (inactive). For `C/C(=N/NC(=O)c1cn(-c2cccc(C)n2)cn1)c1ccc(C)cc1`, the inhibition was 3.85% (inactive). In the case of `Cc1cccc(-n2cnc(C(=O)N/N=C/c3ccccc3)c2)n1`, the inhibition is reported as -4.63% (inactive). For `COc1ccc(OC)c(NC(=O)COC(=O)[C@H](Cc2ccccc2)NC(=O)c2ccco2)c1`, the inhibition was -3.78% (inactive). With `O=C(c1ccc(Cn2c(=S)[nH]c3ccc(N4CCOCC4)cc3c2=O)cc1)N1CCN(c2ccc(F)cc2)CC1` the inhibition was -6.32% (inactive). With `COc1cc(CN(C)C)cc(C=O)c1O` the inhibition was 1.87% (inactive). In the case of `Nc1nc2cc(Br)ccc2o1`, the inhibition is reported as -24.5% (inactive). For `COc1cc(C(C)=O)ccc1OCC(=O)Nc1cc(Cl)ccc1-n1cncn1`, the inhibition was -5.4% (inactive). With `O=C(NCC(=O)N(c1ccc(F)cc1)C(C(=O)NC1CCCC1)c1cccnc1)c1cccs1` (stereo not drawn) the inhibition was -7.6% (inactive). In the case of `O=C(CN1C(=O)c2cccnc2Oc2ccc(Cl)cc21)N1CCCC1`, the inhibition is reported as -12.6% (inactive). For `O=C1c2ccccc2CN1CCNS(=O)(=O)c1ccc2ccccc2c1`, the inhibition was 0.05% (inactive). In the case of `CCN(Cc1nc2cc(Cl)ccc2c(=O)[nH]1)C(=O)c1cc2c(s1)CCCCC2`, the inhibition is reported as -9.24% (inactive). In the case of `CC1(C(=O)NCc2cc(F)cc(C(F)(F)F)c2)C=CC2(CCCCC2)N1C(=O)c1ccccc1` (stereo not drawn), the inhibition is reported as -9.29% (inactive). For `CS(=O)(=O)N(CC(=O)NCC1CCCO1)Cc1ccc(Cl)cc1` (stereo not drawn), the inhibition was -3.33% (inactive).
